Experiment in all cases: log2 fold change, soluble protein after heating vs DMSO (PISA); higher = thermal stabilisation; K562 lysate, 10 uM; active = over 0.2 and 3.5 SD of the protein, either way, in both replicates (recomputed)
Compound in experiment [1]: CCCS(=O)(=O)Nc1ccc(F)c(C(=O)c2c[nH]c3ncc(-c4ccc(Cl)cc4)cc23)c1F [vemurafenib]
In short, it runs like this: (§1)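 Soluble protein was defined as the supernatant remaining after 21,000xg for 90 min, following pooling of heated aliquots and adjustment to 0.5% NP-40 at 4°C. Before that, crude K562 extract at 1 mg/mL protein in PBS pH 7.4 with 1 mM MgCl2 was treated with 10 μM compound for 30 min and heated for 3 min across 48°C-58°C. Quantification used TMTpro 16plex LC-MS/MS with channel sums equalised, and values are log-two fold changes in thermal stability relative to solvent controls from duplicates.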

Compound in experiment [2]: CCCS(=O)(=O)Nc1ccc(F)c(C(=O)c2c[nH]c3ncc(Cl)cc23)c1F
In short, it runs like this:
as §1

Compound in experiment [3]: CC[C@@H]1C(=O)N(C)c2cnc(Nc3ccc(C(=O)NC4CCN(C)CC4)cc3OC)nc2N1C1CCCC1
In short, it runs like this:
as §1

Compound in experiment [4]: CC[C@@H]1C(=O)N(C)c2cnc(Nc3ccc(C(=O)N[C@H]4CC[C@H](N5CCN(CC6CC6)CC5)CC4)cc3OC)nc2N1C(C)C [volasertib]
In short, it runs like this: as §1

Compound in experiment [5]: CCn1c(C(=O)N(C2CC2)C2CC2)cc2c3c(ncn3C)c(Nc3cc(C)n(C)n3)nc21
In short, it runs like this:
as §1

Compound in experiment [6]: CN1CCN(CCOc2cc(OC3CCOCC3)c3c(Nc4c(Cl)ccc5c4OCO5)ncnc3c2)CC1 [saracatinib]
Put shortly: as §1

Compound in experiment [7]: CN1CCN(c2nc(C3=C(c4c[nH]c5ccccc45)C(=O)NC3=O)c3ccccc3n2)CC1 [sotrastaurin]
Put shortly: as §1

Compound in experiment [8]: CN1CCc2c(c3ccccc3n2Cc2ccc(C(=O)NO)cc2)C1 [Tubastatin A]
In short, it runs like this: as §1

Compound in experiment [9]: CNC(=O)C1=CC=CC=C1NC2=NC(=NC=C2Cl)NC3=C(C=C(C=C3)N4CCOCC4)OC
Put shortly:
as §1

Compound in experiment [10]: CNC(=O)c1ccc(Nc2ncc(C(F)(F)F)c(NCc3nccnc3N(C)S(C)(=O)=O)n2)cc1 [defactinib]
In short, it runs like this: as §1

Compound in experiment [11]: CNc1nc(-c2ccc3c(N)n[nH]c3c2)cc(N2C[C@@H](C(=O)NC3CCCCC3)CC[C@H]2C)n1
Put shortly:
as §1

Compound in experiment [12]: COC(=O)N[C@@H](C)CNc1nccc(-c2cn(C(C)C)nc2-c2cc(Cl)cc(NS(C)(=O)=O)c2F)n1 [encorafenib]
Put shortly:
as §1

Compound in experiment [13]: COC(=O)[C@H](CCSC)NC(=O)C1=C(C=C(C=C1)NC[C@H](CS)N)C2=CC=CC=C2
Put shortly: as §1

Compound in experiment [14]: COc1cc(Nc2ncc3c(n2)-c2ccc(Cl)cc2C(c2c(F)cccc2OC)=NC3)ccc1C(=O)O [alisertib]
Put shortly:
as §1

Compound in experiment [15]: COc1cc2nc(-c3cc(F)ccc3O)nc(N[C@@H]3CNC[C@H]3C(C)(C)O)c2cc1OC
Put shortly:
as §1

Compound in experiment [16]: COc1cc2ncnc(Nc3ccc(F)c(Cl)c3)c2cc1OCCCN1CCOCC1 [gefitinib]
Put shortly: as §1

Compound in experiment [17]: CCN(CCCOc1ccc2c(Nc3cc(CC(=O)Nc4cccc(F)c4)[nH]n3)ncnc2c1)CCOP(=O)(O)O [barasertib]
In short, it runs like this:
as §1

Compound in experiment [18]: CCn1cc(-c2ccnc3[nH]c(-c4cccc(CN(C)C)c4)cc23)c(-c2ccc(NC(=O)N(C)C)cc2)n1
In short, it runs like this: as §1

Compound in experiment [19]: CN1CCC(CNc2ccc3ncc(-c4cccc(OC(F)(F)F)c4)n3n2)CC1
Put shortly: as §1

Compound in experiment [20]: CN1CC[C@H](c2c(O)cc(O)c3c(=O)cc(-c4ccccc4Cl)oc23)[C@H](O)C1 [alvocidib]
In short, it runs like this: as §1

About 8,800 targets were measured; listed, in parts, are those with a hit and a random draw of the rest. About 0.5% of all pairs of compound and target were hits. Unmarked numbers belong to inactive results.

Chain of UniProt Q9Y4P8 (Q9Y4P8 whole entry, looked up): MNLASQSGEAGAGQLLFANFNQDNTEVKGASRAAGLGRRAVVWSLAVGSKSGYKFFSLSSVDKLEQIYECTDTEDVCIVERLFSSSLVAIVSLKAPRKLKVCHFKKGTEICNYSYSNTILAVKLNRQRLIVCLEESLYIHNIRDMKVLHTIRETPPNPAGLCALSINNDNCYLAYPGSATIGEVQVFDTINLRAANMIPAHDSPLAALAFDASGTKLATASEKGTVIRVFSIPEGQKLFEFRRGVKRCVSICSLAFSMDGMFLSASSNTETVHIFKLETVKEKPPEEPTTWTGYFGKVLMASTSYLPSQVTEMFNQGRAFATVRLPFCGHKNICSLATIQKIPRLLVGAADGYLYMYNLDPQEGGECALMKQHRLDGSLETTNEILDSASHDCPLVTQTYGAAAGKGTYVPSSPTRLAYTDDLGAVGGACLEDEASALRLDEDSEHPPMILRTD
Chain of UniProt A7E2V4 (A7E2V4 whole entry, looked up): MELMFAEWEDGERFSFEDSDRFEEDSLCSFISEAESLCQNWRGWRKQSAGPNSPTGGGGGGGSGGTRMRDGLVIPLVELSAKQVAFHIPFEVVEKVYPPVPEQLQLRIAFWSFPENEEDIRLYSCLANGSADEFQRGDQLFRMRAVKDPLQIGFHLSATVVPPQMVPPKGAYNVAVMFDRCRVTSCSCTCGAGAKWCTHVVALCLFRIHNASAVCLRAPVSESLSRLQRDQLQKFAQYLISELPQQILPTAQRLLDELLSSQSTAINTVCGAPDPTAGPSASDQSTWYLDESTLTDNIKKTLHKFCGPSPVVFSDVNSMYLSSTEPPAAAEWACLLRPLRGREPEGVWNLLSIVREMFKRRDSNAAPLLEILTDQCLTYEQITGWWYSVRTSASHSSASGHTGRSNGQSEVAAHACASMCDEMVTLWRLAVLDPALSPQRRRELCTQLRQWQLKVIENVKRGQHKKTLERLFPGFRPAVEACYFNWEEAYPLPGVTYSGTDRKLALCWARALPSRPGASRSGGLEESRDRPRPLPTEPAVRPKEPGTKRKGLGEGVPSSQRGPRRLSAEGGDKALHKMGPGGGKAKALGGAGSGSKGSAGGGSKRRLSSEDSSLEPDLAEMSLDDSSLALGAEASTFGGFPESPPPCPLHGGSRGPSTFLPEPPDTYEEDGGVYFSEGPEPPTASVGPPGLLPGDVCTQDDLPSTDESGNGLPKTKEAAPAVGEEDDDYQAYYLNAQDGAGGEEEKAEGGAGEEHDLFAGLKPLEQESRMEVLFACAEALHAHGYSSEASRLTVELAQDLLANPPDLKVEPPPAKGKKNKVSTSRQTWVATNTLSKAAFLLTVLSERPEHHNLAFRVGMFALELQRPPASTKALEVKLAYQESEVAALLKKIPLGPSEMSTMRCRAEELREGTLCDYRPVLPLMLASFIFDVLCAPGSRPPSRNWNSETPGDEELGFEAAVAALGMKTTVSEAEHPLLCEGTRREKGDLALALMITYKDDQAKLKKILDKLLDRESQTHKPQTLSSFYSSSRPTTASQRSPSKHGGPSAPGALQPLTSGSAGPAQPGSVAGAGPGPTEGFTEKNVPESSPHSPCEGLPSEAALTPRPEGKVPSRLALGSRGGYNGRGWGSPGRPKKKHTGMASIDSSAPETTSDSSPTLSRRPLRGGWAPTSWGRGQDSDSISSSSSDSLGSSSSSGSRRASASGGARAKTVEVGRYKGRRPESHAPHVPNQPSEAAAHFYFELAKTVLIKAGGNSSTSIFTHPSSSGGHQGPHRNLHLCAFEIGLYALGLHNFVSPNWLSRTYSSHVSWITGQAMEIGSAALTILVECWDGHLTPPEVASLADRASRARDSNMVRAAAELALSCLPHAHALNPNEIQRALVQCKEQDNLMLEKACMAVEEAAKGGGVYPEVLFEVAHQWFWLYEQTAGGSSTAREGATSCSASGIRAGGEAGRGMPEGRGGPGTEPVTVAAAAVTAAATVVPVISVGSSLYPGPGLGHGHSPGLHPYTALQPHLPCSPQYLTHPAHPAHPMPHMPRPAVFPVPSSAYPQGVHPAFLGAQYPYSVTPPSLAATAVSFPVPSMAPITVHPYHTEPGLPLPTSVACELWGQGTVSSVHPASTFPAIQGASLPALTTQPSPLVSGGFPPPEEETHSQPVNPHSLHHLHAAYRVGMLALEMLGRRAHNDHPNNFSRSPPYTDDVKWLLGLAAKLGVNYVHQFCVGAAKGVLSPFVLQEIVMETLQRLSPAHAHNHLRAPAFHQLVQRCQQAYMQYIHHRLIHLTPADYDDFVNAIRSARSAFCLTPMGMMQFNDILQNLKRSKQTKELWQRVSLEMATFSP
Chain of UniProt Q15776 (Q15776 whole entry, looked up): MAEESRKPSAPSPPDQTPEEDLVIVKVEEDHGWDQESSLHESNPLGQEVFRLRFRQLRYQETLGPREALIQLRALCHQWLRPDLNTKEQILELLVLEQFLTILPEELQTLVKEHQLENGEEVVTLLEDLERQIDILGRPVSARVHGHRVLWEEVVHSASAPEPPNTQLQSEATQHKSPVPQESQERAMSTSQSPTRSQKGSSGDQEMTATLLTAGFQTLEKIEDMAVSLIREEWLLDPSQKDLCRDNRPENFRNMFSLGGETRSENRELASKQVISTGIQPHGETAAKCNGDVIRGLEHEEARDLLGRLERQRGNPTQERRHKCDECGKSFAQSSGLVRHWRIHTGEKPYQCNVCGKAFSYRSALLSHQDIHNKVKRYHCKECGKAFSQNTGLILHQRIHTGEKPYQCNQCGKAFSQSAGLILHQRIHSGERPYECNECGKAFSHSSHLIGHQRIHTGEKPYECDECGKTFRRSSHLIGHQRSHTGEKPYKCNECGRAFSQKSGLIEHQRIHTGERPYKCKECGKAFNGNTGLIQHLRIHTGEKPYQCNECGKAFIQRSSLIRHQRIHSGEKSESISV
Chain of UniProt P30291 (P30291 whole entry, looked up): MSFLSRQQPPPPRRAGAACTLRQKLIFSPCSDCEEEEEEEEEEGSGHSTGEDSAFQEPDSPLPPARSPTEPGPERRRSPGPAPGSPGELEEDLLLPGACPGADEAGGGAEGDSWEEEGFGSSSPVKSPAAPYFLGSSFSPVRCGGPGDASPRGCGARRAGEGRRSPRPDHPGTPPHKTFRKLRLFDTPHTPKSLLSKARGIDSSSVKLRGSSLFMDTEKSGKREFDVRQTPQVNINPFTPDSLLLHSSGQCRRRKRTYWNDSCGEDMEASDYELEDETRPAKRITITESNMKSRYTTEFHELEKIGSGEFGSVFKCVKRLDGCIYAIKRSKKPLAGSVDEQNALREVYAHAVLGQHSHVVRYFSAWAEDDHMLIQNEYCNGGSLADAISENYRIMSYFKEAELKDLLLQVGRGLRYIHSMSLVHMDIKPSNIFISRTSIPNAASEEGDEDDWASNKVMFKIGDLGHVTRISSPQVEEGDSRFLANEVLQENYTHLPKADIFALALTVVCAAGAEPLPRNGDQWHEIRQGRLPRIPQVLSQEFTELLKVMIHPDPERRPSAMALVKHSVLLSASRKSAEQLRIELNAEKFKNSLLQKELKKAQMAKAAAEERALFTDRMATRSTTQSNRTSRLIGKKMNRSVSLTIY
Chain of UniProt Q6WRX3 (Q6WRX3 whole entry, looked up): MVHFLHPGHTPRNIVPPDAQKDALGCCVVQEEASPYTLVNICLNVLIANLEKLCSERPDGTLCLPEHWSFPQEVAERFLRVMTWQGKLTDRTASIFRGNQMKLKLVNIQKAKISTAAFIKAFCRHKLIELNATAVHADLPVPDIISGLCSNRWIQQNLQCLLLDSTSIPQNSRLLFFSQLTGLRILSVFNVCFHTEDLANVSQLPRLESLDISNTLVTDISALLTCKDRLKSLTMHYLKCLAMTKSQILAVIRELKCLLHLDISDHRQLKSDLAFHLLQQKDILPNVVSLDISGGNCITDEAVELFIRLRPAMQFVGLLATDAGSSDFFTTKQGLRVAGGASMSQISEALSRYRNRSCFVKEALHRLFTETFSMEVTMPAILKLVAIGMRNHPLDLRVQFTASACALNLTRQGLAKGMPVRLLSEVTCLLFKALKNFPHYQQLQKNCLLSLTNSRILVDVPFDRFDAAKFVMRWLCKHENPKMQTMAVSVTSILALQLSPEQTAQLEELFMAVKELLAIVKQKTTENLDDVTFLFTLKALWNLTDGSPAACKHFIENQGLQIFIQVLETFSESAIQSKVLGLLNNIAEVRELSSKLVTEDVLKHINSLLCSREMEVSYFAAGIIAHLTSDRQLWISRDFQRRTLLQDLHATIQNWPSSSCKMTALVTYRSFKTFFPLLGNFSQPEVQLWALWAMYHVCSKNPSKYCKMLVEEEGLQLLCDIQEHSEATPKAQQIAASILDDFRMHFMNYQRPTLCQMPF
Chain of UniProt Q16670 (Q16670 whole entry, looked up): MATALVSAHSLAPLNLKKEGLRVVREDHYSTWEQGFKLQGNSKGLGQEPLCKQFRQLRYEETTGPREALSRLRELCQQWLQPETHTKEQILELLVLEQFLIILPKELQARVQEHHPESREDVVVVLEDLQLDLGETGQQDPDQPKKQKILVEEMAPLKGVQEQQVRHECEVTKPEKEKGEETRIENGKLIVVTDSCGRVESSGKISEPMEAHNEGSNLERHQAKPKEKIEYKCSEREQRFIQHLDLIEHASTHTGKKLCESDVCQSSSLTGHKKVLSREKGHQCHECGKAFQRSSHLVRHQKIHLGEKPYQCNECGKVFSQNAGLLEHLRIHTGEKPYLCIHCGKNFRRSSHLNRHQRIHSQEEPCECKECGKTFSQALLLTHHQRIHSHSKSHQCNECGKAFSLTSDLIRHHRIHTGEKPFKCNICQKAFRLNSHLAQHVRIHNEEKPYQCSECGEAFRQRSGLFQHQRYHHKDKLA

Consider ZKSCAN8 (UniProt Q15776), for which the log2 fold change in experiment [1] was 0.049; in experiment [2], -0.173; in experiment [3], -0.019; in experiment [4], -0.17; in [5] it was -0.001; in experiment [6] it was 0.028. For the same target, the log2 fold change in [7] is 0.027; in experiment [8], -0.053; in experiment [9], 0.059; in [10] it was 0.037; in experiment [11], 0.009; in experiment [12] it was 0.2. For the same target, the log2 fold change is -0.206 in experiment [13], -0.084 in experiment [14], -0.001 in [15] and 0 in experiment [16].
Consider ZYG11A (UniProt Q6WRX3), for which the log2 fold change in experiment [2] is -0.15; in experiment [17] it was 0.286; in [4], -0.017; in [5] it was -0.035; in experiment [18], -0.16; in experiment [19] it was 0.011. Moreover, the log2 fold change in experiment [20] is -0.18; in experiment [8] it was 0.018; in experiment [9] it was -0.013; in experiment [14], -0.08; in [15], 0.212; in experiment [16], -0.029.
In the case of WIPI2 isoform 6 (UniProt Q9Y4P8), the log2 fold change in experiment [17] is 0.04; in experiment [18] it was -0.24; in experiment [19], -0.016; in experiment [20], -0.015.
In the case of ZSWIM8 isoform 4 (UniProt A7E2V4), the log2 fold change is -0.173 in experiment [1]; 0.22 in experiment [17]; 0.039 in experiment [3]; 0.038 in [5]; -0.094 in experiment [18]; -0.071 in experiment [19]. Besides, the log2 fold change was 0.018 in experiment [6]; 0.039 in experiment [7]; 0.078 in experiment [20]; 0.149 in experiment [8]; -0.171 in [9]; 0.088 in experiment [10]. For the same target, the log2 fold change was -0.226 in [11]; 0.035 in experiment [12]; -0.071 in [13]; -0.034 in experiment [14]; -0.073 in experiment [16].
ZSCAN26 (UniProt Q16670): in experiment [7], the log2 fold change is -0.239.
Regarding WEE1 (UniProt P30291), the log2 fold change in experiment [1] is 0.029; in experiment [2], 0.056; in experiment [17] it was 0.015; in experiment [3] it was -0.25; in [4], -0.032; in [5], -0.077. Also, the log2 fold change in [6] was -0.016; in experiment [7], -0.1; in experiment [8], -0.194; in [9] it was 0.498 (active); in [10], 0.145; in experiment [11] it was -0.072. Besides, the log2 fold change was -0.035 in experiment [12]; 0.11 in experiment [13]; 0.018 in experiment [14]; 0.055 in experiment [15]; 0.129 in [16].

For the origin of these results see the supplement of paper PMC10849652.
